Measured values: the supplement of paper PMC13380429

Experiments:
[1] = system: Vero E6 infected with SARS-CoV-2; assay: morphology score (similarity to uninfected cells); higher = more like uninfected cells; settings: 24 h
[2] = system: Vero E6 infected with SARS-CoV-2; assay: SARS-CoV-2 infection rate relative to infected DMSO; higher = more infection, active = 60 or less; settings: 24 h

| SMILES | morphology score [1] | SARS-CoV-2 infection rate [2] |
| --- | --- | --- |
| C[C@@H](NCCCc1cccc(C(F)(F)F)c1)c1cccc2ccccc12 [cinacalcet] (10 µM) | 0.845 | 20% (active) |
| CCCN1CCO[C@@H]2c3cc(O)ccc3OC[C@H]21 (10 µM) | 0.173 | 87% (inactive) |
| CN1[C@@H]2CC[C@H]1C[C@@H](OC(c1ccc(F)cc1)c1ccc(F)cc1)C2 [3-alpha-bis-(4-fluorophenyl)-methoxytropane] (10 µM) | 0.266 | 73% (inactive) |
| Oc1c(Cl)cc(Cl)c(Cl)c1Cc1c(O)c(Cl)cc(Cl)c1Cl [hexachlorophene] (10 µM) | 0.167 | 83.5% (inactive) |
| CC(CN1c2ccccc2Sc2ccccc21)N(C)C (stereo not drawn) [promethazine] (10 µM) | 0.528 | 67.5% (inactive) |
| CCOC(=O)c1ccc(N(C)c2csc(-c3ccccc3)n2)cc1 [neuropathiazol] (10 µM) | -0.0531 | 110% (inactive) |
| Cc1cc(C)cc(OCC2CNC(=O)O2)c1 (stereo not drawn) [metaxalone] (10 µM) | 0.134 | 97% (inactive) |
| COc1ccc(-c2cc(=O)c3c(O)cc(O[C@@H]4O[C@H](CO[C@@H]5O[C@@H](C)[C@H](O)[C@@H](O)[C@H]5O)[C@@H](O)[C@H](O)[C@H]4O)cc3o2)cc1O [diosmin] (10 µM) | -0.119 | 106% (inactive) |
| Cc1cc(C(C)(C)C)c(O)c(C)c1CC1=NCCN1 [oxymetazoline] (10 µM) | 0.233 | 100% (inactive) |
| Cc1[nH]c(/C=C2\C(=O)Nc3ccc(F)cc32)c(C)c1C(=O)NCCN1CCCC1 [toceranib] (0.833333 µM) | -0.0721 | 26% (active) |
| CCNCC(O)c1cccc(O)c1 (stereo not drawn) [etilefrine] (10 µM) | 0.131 | 100% (inactive) |
| COc1cc(COc2cc(N)c(Cl)cc2C(=O)CCC2CCN(CCNS(C)(=O)=O)CC2)cc(OC)c1 (0.833333 µM) | 0.265 | 102% (inactive) |
| Cc1c(C)c2c(c(C)c1O)CCC(C)(C(=O)O)O2 (stereo not drawn) [trolox] (0.833333 µM) | 0.0965 | 98.5% (inactive) |
| N#Cc1c(N)nc(SCc2ncc[nH]2)c(C#N)c1-c1ccc(O)cc1 (10 µM) | -0.0242 | 108% (inactive) |
| COc1cc(OC)c(/C=C2/C(=O)Nc3ccccc32)c(OC)c1 (10 µM) | -0.0269 | 96.5% (inactive) |
| OC[C@H]1O[C@H](O[C@H]2[C@H](O)[C@@H](O)[C@H](O)O[C@@H]2CO)[C@H](O)[C@@H](O)[C@@H]1O [D-(+)-maltose] (10 µM) | 0.129 | 86% (inactive) |
| C[C@@H]1C[C@H]2[C@@H]3CCC4=CC(=O)C=C[C@]4(C)[C@@]3(Cl)[C@@H](O)C[C@]2(C)[C@@]1(OC(=O)c1ccco1)C(=O)CCl (10 µM) | 0.481 | 78% (inactive) |
| CNNCc1ccc(C(=O)NC(C)C)cc1 [procarbazine] (10 µM) | 0.133 | 106% (inactive) |
| CC(C)(O)c1coc(S(=O)(=O)NC(=O)Nc2c3c(cc4c2CCC4)CCC3)c1 (10 µM) | 0.0866 | 93.5% (inactive) |
| CCN(CC)C(C)C(=O)c1ccccc1 (stereo not drawn) [amfepramone] (10 µM) | 0.016 | 116% (inactive) |
| CCCCCCCC/C=C\CCCCCCCC(=O)N[C@@H](CO)Cc1ccc(O)cc1 (10 µM) | 0.123 | 104% (inactive) |
| COC(=O)c1ccccc1O [methyl-salicylate] (10 µM) | -0.162 | 110% (inactive) |
| O=C(CCCl)NCc1ccccc1 [beclamide] (10 µM) | 0.278 | 97.5% (inactive) |
| Nc1nc(OCc2ccccc2)c2nc[nH]c2n1 [O6-benzylguanine] (10 µM) | 0.112 | 108% (inactive) |
